CHX counter = affects cycloheximide protein synthesis inhibition readout, counter-screen; cell reporter, cycloheximide protein synthesis inhibition counterscreen; max response, %; 300,000 tested, 12% active; in the data active = max response mostly above about 13%, no sharp cut-off; inactive = mostly below about 14%; note: read at 38.3 µM for the half of the compounds with a filed dose
NS1 function inh = influenza NS1 inhibition. Potency, µM (series often up to 46.1 µM). AID 2326. 270,000 tested, 0.4% active; calls by dose curve; note: actives are rising curves; nearly all actives have a fitted effect of over 50% in size
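S. cerevisiae expressing influenza A NS1, grown in glucose, washed, then diluted 1:100 into pH 6.0 -URA galactose medium with 23 nl compound. Growth recovery read as OD600; NS1-free strain serves as control.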
Sm TGR block = S. mansoni TGR enzyme inhibition | 360,000 tested, 3% active | purified TGR, DTNB reduction, TNB absorbance 405 nm | AID 485364 | Potency, µM (titrated, usually from 114 µM), usual class: inhibitors; note: nearly all actives have a fitted effect of over 60% in size
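First, TGR (20 nM dispensed) and NADPH were mixed with compound. Second, a 15 min room-temperature incubation followed. Third, further NADPH and then DTNB were added to start the reaction. Finally, TNB absorbance was monitored kinetically.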
Pf growth 96h = P. falciparum growth inhibition at 96 hours. 320,000 tested, 6.9% active. Potency, µM (doses to about 28.7 µM), usual class: inhibitors. P. falciparum luciferase reporter growth, 96 h
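Infected RBCs, 2% Hct / 0.05% parasitemia final; luciferase-reporter P. falciparum; cpd 96 h, 37 C, 5% CO2; luciferase detection reagent; luminescence.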
Pf growth 48h = P. falciparum growth inhibition at 48 hours (one generation); P. falciparum luciferase growth in erythrocytes, 48 h; Potency, µM (series often up to 28.7 µM), hits mostly inhibitors; 310,000 tested, 5.9% active; AID 504832
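Read-out is firefly luciferase luminescence from an integrated reporter in P. falciparum, so falling signal marks reduced parasite growth. Infected erythrocytes were at 2% hematocrit and 0.1% parasitemia (final) in Albumax-supplemented RPMI 1640.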
Shiga inhibitor = blocks Shiga toxin action in Vero cells; Vero cells, Shiga toxin protein synthesis inhibition reporter; inhibition, % at 38.7 µM; 290,000 tested, 9.2% active; AID 2315; in the data active = inhibition mostly above about 28%, no sharp cut-off; inactive = mostly below about 43%
Large screens that a line does not name were inactive. An excerpt weighted towards active compounds, which were near 21% of everything screened. Unless noted, calls come from the whole dose curve; as a rule, active = well fitted curve in the direction sought with a large enough effect; inconclusive = small, poorly fitted or top-dose-only effect, or another doubt; inactive = no such curve, though single readings can be large; an effect the other way counts as inactive or inconclusive.

Cc1ccc(C(=O)Nc2cc(C(F)(F)F)ccc2N2CCCCC2)cc1[N+](=O)[O-]	Pf growth 48h 13µM
CC12CN3CC(C)(CN(C1)C3c1cc3ccccc3[nH]1)C2=O (centres undefined)	Pf growth 96h 1µM
CN(Cc1ccc(C(F)(F)F)cc1)C(=O)C1CCC(=O)N(C2CC2)C1 (centres undefined)	none
CN1CCN(S(=O)(=O)c2cccc(C(=O)N(Cc3nnc(-c4ccccc4Cl)o3)C3CC3)c2)CC1	Sm TGR block inconclusive, Pf growth 96h 15µM, Pf growth 48h inconclusive
CN(C)c1nnnn1Cc1ccccc1	none (no result: NS1 function inh)
Cc1ccc(C(=O)Nc2cccc(S(=O)(=O)N3CCCCC3)c2)cc1[N+](=O)[O-]	Pf growth 96h 8.3µM, Pf growth 48h 4.7µM (no result: CHX counter, NS1 function inh, Shiga inhibitor)
CC(C)COc1ccc(C(=O)Nc2cc(-c3ccccc3)no2)cc1	none (no result: CHX counter, NS1 function inh, Pf growth 96h, Pf growth 48h, Shiga inhibitor)
O=C(O)C1CCC1C(=O)Nc1nc(-c2ccc(Cl)s2)cs1 (centres undefined)	none
Cc1ccc(C(=O)N/C(=C\c2ccco2)C(=O)N2CCOCC2)cc1C	Pf growth 96h inconclusive, Pf growth 48h inconclusive
CCc1nc(SCC(=O)Nc2cc(C)ccc2OC)c2c(C)c(C)sc2n1	none
COc1ccc(C(=O)Nc2nc3ccccc3[nH]2)cc1	none
Cc1ccc(S(=O)(=O)N2CCN(C)CC2)cc1[N+](=O)[O-]	none
O=C(O)c1ccccc1C(=O)c1ccc(Cl)cc1	none
CCCc1nnc(NC(=O)c2cc3ccccc3oc2=O)s1	none
Cc1ccc(CN2CCN(CC(C)C)C(CCO)C2)s1 (centres undefined)	CHX counter 39, Sm TGR block inconclusive, Pf growth 96h inconclusive, Shiga inhibitor 82
CN1CCN(C(=O)c2ccc3c(c2)N(Cc2ccc(Cl)cc2)C(=O)c2ccccc2S3=O)CC1 (centres undefined)	Pf growth 48h 10µM
CC(C)(C)c1nnc(N/N=C/c2cc(Br)ccc2O)n(N)c1=O	Pf growth 96h 8.3µM, Pf growth 48h 3.3µM
CCOc1cc(S(=O)(=O)N2CCCCC2)ccc1F	none (no result: Pf growth 96h)
Cc1c(Br)c([N+](=O)[O-])nn1CC(=O)Nc1ccc(C(N)=O)cc1	none (no result: Sm TGR block)
COC(=O)c1ccc(/C=N\N2CCN(c3ccccc3)CC2)cc1	CHX counter 21, Shiga inhibitor 118
O=c1c2c(nc3cc(-c4ccccc4)[nH]n13)CCC2	CHX counter 58, Pf growth 96h inconclusive, Shiga inhibitor 95
O=Cc1cccn1-c1ccc2ccccc2c1	CHX counter 29, Shiga inhibitor 42
COc1ccc(CNC(=O)C(C)OC(=O)CO/N=C(\C)c2ccc3c(c2)OCO3)cc1 (centres undefined)	Pf growth 96h inconclusive, Pf growth 48h inconclusive (no result: CHX counter, NS1 function inh, Shiga inhibitor)
CCOc1ccc(/C=N/n2c(C)nnc2C)cc1OC	none
Cc1ccccc1Nc1nn2c(=O)c3ccccc3nc2s1	Pf growth 96h 2.6µM
CC(C)(O)C#Cc1ccc(CN2CCN(Cc3ccsc3)C(CCO)C2)s1 (centres undefined)	Pf growth 96h 8.3µM
O=C(CCn1nnc(-c2cccs2)n1)NC1CCCCC1	none
COc1ccc2c(c1)CCc1c(C(=O)N3CCCCCC3)noc1-2	CHX counter 46, Sm TGR block inconclusive, Pf growth 96h inconclusive, Shiga inhibitor 114
CCN1CCN(C(CNS(=O)(=O)c2ccc(OC)c(C)c2)c2cccnc2)CC1 (centres undefined)	Pf growth 96h 15µM
CC(Nc1nc(N2CCNCC2)nc2ccccc12)c1ccccc1 (centres undefined)	Pf growth 48h 2.9µM (no result: NS1 function inh)
O=c1[nH]c(=O)n(C2CCCCCC2)c(O)c1C=NCc1ccc(F)cc1	Pf growth 48h inconclusive
CCOP(=O)(OCC)C(Nc1cccc(C(F)(F)F)c1)c1ccc(C)cc1 (centres undefined)	Pf growth 96h inconclusive, Pf growth 48h 10.4µM
Cc1ccc(S(=O)(=O)/C(C#N)=C/c2c(N3CCC(C(N)=O)CC3)nc3ccccn3c2=O)cc1	none (no result: Pf growth 96h)
COc1cc2c(cc1OC)CN(c1nc(-c3cccnc3)nc3ccccc13)CC2	Sm TGR block inconclusive, Pf growth 96h 12µM, Pf growth 48h inconclusive
C(=N\N1CCN(c2ccccc2)CC1)/c1ccccc1	none (no result: NS1 function inh)
Cc1cc(N2C(=O)CC(N3CCN(C(c4ccccc4)c4ccccc4)CC3)C2=O)no1 (centres undefined)	Sm TGR block 45µM
c1ccc2c(NCC3CCCO3)nc(N3CCOCC3)nc2c1 (centres undefined)	none
CCN(C(=O)c1nn(-c2ccc(OC)c(Cl)c2)c(=O)c2c1c1ccccc1n2C)c1cccc(C(F)(F)F)c1	none (no result: CHX counter, NS1 function inh, Pf growth 96h, Pf growth 48h, Shiga inhibitor)
CC12CCC(C(=O)N3CCN(C(c4ccccc4)c4ccccc4)CC3)(OC1=O)C2(C)C (centres undefined)	Pf growth 96h 1.7µM (no result: Pf growth 48h)
Cc1ccc(NC(=O)CN2C(=O)C(c3ccc(C(C)(C)C)cc3)=NC2(C)C)cc1	none (no result: CHX counter, NS1 function inh, Pf growth 96h, Pf growth 48h, Shiga inhibitor)
COc1cccc(NC(=O)CCC2CCN(Cc3nccs3)CC2)c1	none
CN(C)c1ccc(P(=O)(OCc2ccccc2)C(O)c2ccc(Br)cc2)cc1 (centres undefined)	Pf growth 96h inconclusive, Pf growth 48h inconclusive
CCOC(=O)[C@H](Cc1ccc(O)cc1)NC(=O)c1ccccc1	none (no result: NS1 function inh, Sm TGR block, Pf growth 96h, Pf growth 48h)
Cc1cc(C(F)F)n2nc(C(=O)Nc3cc(Cl)ccc3C)nc2n1	none (no result: CHX counter, NS1 function inh, Pf growth 96h, Pf growth 48h, Shiga inhibitor)
CCCCCn1c(=O)[nH]c2cc(C(=O)NCCN3CCCCC3C)ccc2c1=O (centres undefined)	Pf growth 96h inconclusive, Pf growth 48h 12µM
O=C(COC(=O)c1ccc(Cl)cc1O)NCCN1C(=O)CSC1=O	none
Cc1cc2c3c(c1C)C1(C(=O)N3C(C)(C)CC2C)C(C#N)=C(N)OC2=C1C(=O)CC(C)(C)C2 (centres undefined)	Pf growth 96h 9.3µM, Pf growth 48h 13µM
Cc1cnc(C(=O)OCC(=O)c2csc(N3CCCCC3)n2)cn1	CHX counter 51
Cc1cccc(-c2nc(CS(=O)CC(=O)NCC3CCCO3)c(C)o2)c1 (centres undefined)	NS1 function inh inconclusive, Sm TGR block 28µM, Pf growth 96h inconclusive
CCCC(=O)OCC(=O)c1[nH]c(C)c(C(C)=O)c1C	CHX counter 35, Pf growth 48h inconclusive (no result: NS1 function inh)
CN(C)c1ccc(C(CNC(=O)COc2ccccc2)N2CCOCC2)cc1 (centres undefined)	none (no result: CHX counter, NS1 function inh, Pf growth 96h, Pf growth 48h, Shiga inhibitor)
C=CCNC(=O)c1ccccc1NS(=O)(=O)c1ccc(SC)cc1	none (no result: Pf growth 96h)
O=C(/C=C/c1ccc(F)cc1)Nc1nc2ccccc2[nH]1	CHX counter 37, Shiga inhibitor 77
COC1=C/C(=C/c2c(N)n3nc(-c4ccc(C)cc4)sc3nc2=O)C=CC1=O	CHX counter 54, Shiga inhibitor 76
CC(=O)n1cc(N(C(=O)CCl)c2ccc(Cl)cc2)c2ccccc21	CHX counter 27, Sm TGR block 0.32µM, Pf growth 96h inconclusive, Pf growth 48h 2.3µM, Shiga inhibitor 61
O=c1c2ccccc2nc2sc(Nc3ccc(F)cc3)nn12	Pf growth 96h inconclusive, Pf growth 48h inconclusive (no result: CHX counter, NS1 function inh, Shiga inhibitor)
